# Measurements published in ChEMBL document CHEMBL1157539, “Thousands of chemical starting points for antimalarial lead identification” (Nature, 2010).
# Tested on: HepG2
# Assay: GSK_TCMDC: Percent inhibition of human HepG2 cell line. Test compounds present at 10uM.
# Assay type: functional
row,SMILES,Inhibition
1,CCCCCCc1ncc(-c2cc3cc(O)c(-c4ccccc4)cc3oc2=O)s1,4%
2,Cc1cc(-c2cccc(CNCCc3ccc(Cl)cc3)c2)cnc1N.Cl,19%
3,O=C(O)C(=O)O.Oc1ccccc1CN1CCN(C(c2ccccc2)c2ccccc2)CC1,0%
4,C[C@@H](CNc1ccnc(Nc2ccc3[nH]c(=O)[nH]c3c2)n1)c1ccccc1,42%
5,COc1c(C2=CCN(CCCCNC(=O)c3ccc(-c4ccc(C#N)cc4)cc3)CC2)ccc2c1CCCC2,44%
6,Cc1ccccc1C1CCN(C2CCC(NC(=O)c3ccc(-c4cc(C(F)(F)F)nn4C)s3)CC2)CC1 (centres undefined),42%
7,O=C(O)C(F)(F)F.Oc1ccc(CCNc2nc(NCc3cccc(-c4cc(C(F)(F)F)ccc4Cl)c3)nc(N3CCNCC3)n2)cc1,33%
8,CC(=O)N1c2ccccc2C(C)=CC1(C)C,3%
9,Fc1ccc2[nH]c(-c3ccc(-c4ccc(CN5CCCCC5)cc4)cc3)nc2c1.O=C(O)C(F)(F)F,31%
